Experimental data from PubChem BioAssay (Tox21).
Records with an inconclusive call do not appear. Active and inactive are the calls of the source. Unless noted, calls follow the shape of the dose curve; as a rule, active = well fitted curve in the direction sought with a large enough effect in the repeat runs; inconclusive = weak or mixed curves; inactive = flat fitted curve, though single readings scatter.

Tests used:
[1] = qHTS assay to test for compound auto fluorescence at 535 nm (green) in HEK293 cells (AID 720680)
[2] = qHTS assay to test for compound auto fluorescence at 460 nm (blue) in HEK293 cell free culture (AID 720681)
Summary of the method: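 Compounds were added to cell-free DMEM with 10% FBS and fluorescence read directly. The blue channel used 405 nm excitation and 460 nm emission, with triamterene as the reference fluorophore.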

[3] = qHTS assay to test for compound auto fluorescence at 535 nm (green) in HEK293 cell free culture (AID 720682)
Summary of the method: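 Green-label autofluorescence (485 nm excitation, 535 nm emission) measured on compound added to cell-free culture medium (DMEM, 10% FBS). Output is expressed relative to fluorescein.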

[4] = qHTS assay to test for compound auto fluorescence at 590 nm (red) in HEK293 cell free culture (AID 720683)
Summary of the method: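 Cell-free wells of DMEM with 10% FBS received compound, and intrinsic fluorescence was read at excitation/emission 540/590 nm. Values expressed as equivalence to Rose Bengal sodium.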

[5] = qHTS assay to test for compound auto fluorescence at 590 nm (red) in HepG2 cell free culture (AID 720684)
Summary of the method: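 Compound was pinned into wells holding MEM with 10% FBS and no cells, and red fluorescence was read at Ex/Em 540/590 nm. Signal is expressed as auto fluorescence equivalency relative to Rose Bengal sodium.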

[6] = qHTS assay to test for compound auto fluorescence at 460 nm (blue) in HepG2 cell free culture (AID 720685)
Summary of the method: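 Compound (23 nL) or DMSO pinned into cell-free MEM with 10% FBS; blue fluorescence read at 405/460 nm excitation/emission, expressed as auto-fluorescence equivalency to triamterene.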

[7] = qHTS assay to test for compound auto fluorescence at 535 nm (green) in HepG2 cell free culture (AID 720686)
[8] = qHTS assay to test for compound auto fluorescence at 460 nm (blue) in HepG2 cells (AID 720687)
Summary of the method: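 HepG2 cells in MEM with 10% FBS, attached overnight at 37 C, were exposed to compound or DMSO for 1 hr at 37 C, 5% CO2. Blue fluorescence was read at 405/460 nm, with triamterene as reference fluorophore.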

[9] = molecular target: Glucocorticoid receptor (Homo sapiens) (UniProt P04150); assay: qHTS assay to identify small molecule agonists of the glucocorticoid receptor (GR) signaling pathway (AID 720691; active = well fitted activation curve with a large enough effect in the signal ratio in the repeat runs, not every such curve was filed as active; the % refers to the signal ratio)
Summary of the method: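 Beta-lactamase reporter activity, read as fluorescence intensity, was measured in GR-bla HeLa cells exposed to compounds for 18 h at 37 C and then loaded with LiveBLAzer B/G FRET substrate for 2 h at room temperature.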

[10] = molecular target: Glucocorticoid receptor (Homo sapiens) (UniProt P04150); assay: qHTS assay to identify small molecule antagonists of the glucocorticoid receptor (GR) signaling pathway (AID 720692; active = well fitted inhibition curve with a large enough effect in the signal ratio in the repeat runs, not every such curve was filed as active; the % refers to the signal ratio)
Summary of the method: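 Fluorescence from cleaved LiveBLAzer B/G FRET substrate reports GRE-driven beta-lactamase in HeLa cells; compounds are tested against 5 nM dexamethasone (final) over 18 h at 37 C, substrate incubation 2 h at room temperature.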
% is scaled to controls: 0 for no effect and ±100 for the full control effect.

Chain of Glucocorticoid receptor (Homo sapiens) (P04150 whole entry, looked up): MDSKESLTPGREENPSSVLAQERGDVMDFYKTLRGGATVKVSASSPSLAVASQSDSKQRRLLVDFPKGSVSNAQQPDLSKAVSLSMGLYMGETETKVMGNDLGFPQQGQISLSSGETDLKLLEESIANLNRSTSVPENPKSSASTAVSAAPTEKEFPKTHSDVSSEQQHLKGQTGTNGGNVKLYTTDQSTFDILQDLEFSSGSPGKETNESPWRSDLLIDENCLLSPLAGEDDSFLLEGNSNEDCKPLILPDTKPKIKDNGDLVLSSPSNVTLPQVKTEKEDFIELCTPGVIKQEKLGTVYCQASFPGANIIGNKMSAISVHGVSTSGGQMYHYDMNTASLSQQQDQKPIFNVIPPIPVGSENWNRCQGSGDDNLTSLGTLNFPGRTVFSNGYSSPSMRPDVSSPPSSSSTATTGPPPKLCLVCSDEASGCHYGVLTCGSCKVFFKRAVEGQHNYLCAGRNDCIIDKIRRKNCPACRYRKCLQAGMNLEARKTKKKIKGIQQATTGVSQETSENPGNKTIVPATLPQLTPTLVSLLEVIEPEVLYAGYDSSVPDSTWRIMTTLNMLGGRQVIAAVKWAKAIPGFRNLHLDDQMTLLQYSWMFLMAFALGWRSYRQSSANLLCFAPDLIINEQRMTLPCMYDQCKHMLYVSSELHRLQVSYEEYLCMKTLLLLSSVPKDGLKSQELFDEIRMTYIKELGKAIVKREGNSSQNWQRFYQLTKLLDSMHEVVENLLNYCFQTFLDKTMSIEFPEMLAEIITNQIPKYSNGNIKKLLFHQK

N#Cc1c(F)cccc1F
inactive: outcome [1] | Potency [2] | outcome [3] | outcome [4] | outcome [5] | Potency [6] | outcome [7] | Potency [8] | Potency [9] | Potency [10]

CC(=O)N(O)CCCCCNC(=O)CCC(=O)N(O)CCCCCNC(=O)CCC(=O)N(O)CCCCCN
inactive: fluorescence, % of fluorescein [1] 0.127% [at 18.6 µM] | fluorescence, % of fluorescent control [2] 0.0573% [at 18.6 µM] | activity change [3] 0.033% [at 18.6 µM] | fluorescence, % of fluorescent control [4] -0.0386% [at 18.6 µM] | fluorescence, % of Rose Bengal [5] -0.352% [at 18.6 µM] | fluorescence, % of fluorescent control [6] 0.0393% [at 18.6 µM] | fluorescence, % of fluorescein control [7] 0.169% [at 18.6 µM] | fluorescence, % of fluorescent control [8] 0.041% [at 18.6 µM] | Potency [9]

O=C(NN1CCCC1)NS(=O)(=O)c1ccc(Cl)cc1
inactive: outcome [1] | Potency [2] | outcome [3] | outcome [4] | outcome [5] | Potency [6] | outcome [7] | Potency [8] | Potency [9] | Potency [10]

O=C(c1ccc(O)cc1)c1ccc(O)cc1
inactive: outcome [1] | Potency [2] | outcome [3] | outcome [4] | outcome [5] | Potency [6] | outcome [7] | Potency [8] | Potency [9] | Potency [10]

CN1CCC(=C2c3ccccc3CCc3sccc32)CC1
inactive: outcome [1] | Potency [2] | outcome [3] | outcome [4] | outcome [5] | Potency [6] | outcome [7] | Potency [8] | Potency [9]

CN1CCC(OC(c2ccccc2)c2ccccc2)CC1
inactive: fluorescence, % of fluorescein [1] -0.132% [at 18.6 µM] | fluorescence, % of fluorescent control [2] -0.231% [at 18.6 µM] | activity change [3] -0.251% [at 18.6 µM] | fluorescence, % of fluorescent control [4] 0.167% [at 18.6 µM] | fluorescence, % of Rose Bengal [5] 0.0772% [at 18.6 µM] | fluorescence, % of fluorescent control [6] -0.163% [at 18.6 µM] | fluorescence, % of fluorescein control [7] -0.14% [at 18.6 µM] | fluorescence, % of fluorescent control [8] -0.0097% [at 18.6 µM] | Potency [9] | Potency [10]

CCCCCCCCCC=O
inactive: outcome [1] | Potency [2] | outcome [3] | outcome [4] | outcome [5] | Potency [6] | outcome [7] | Potency [8] | Potency [9]

CC(=O)SCc1ccco1
inactive: outcome [1] | Potency [2] | outcome [3] | outcome [4] | outcome [5] | Potency [6] | outcome [7] | Potency [8] | Potency [9] | Potency [10]

CC(C)c1ccccc1C(C)C
inactive: outcome [1] | Potency [2] | outcome [3] | outcome [4] | outcome [5] | Potency [6] | outcome [7] | Potency [8] | Potency [9]

CC1CCc2cc(F)cc3c(=O)c(C(=O)O)cn1c23 (centres undefined)
inactive: outcome [1] | Potency [2] | outcome [3] | outcome [4] | outcome [5] | Potency [6] | outcome [7] | Potency [8] | Potency [9]

CC(CN)CCCN (centres undefined)
inactive: outcome [1] | Potency [2] | outcome [3] | outcome [4] | outcome [5] | Potency [6] | outcome [7] | Potency [8] | Potency [9]

OCCC1CCCCN1 (centres undefined)
inactive: outcome [1] | Potency [2] | outcome [3] | outcome [4] | outcome [5] | Potency [6] | outcome [7] | Potency [8] | Potency [9]

O=C(C(=O)c1ccc(Br)cc1)c1ccc(Br)cc1
inactive: fluorescence, % of fluorescein [1] -0.0337% [at 18.6 µM] | fluorescence, % of fluorescent control [2] -0.0047% [at 18.6 µM] | activity change [3] 0.0143% [at 18.6 µM] | fluorescence, % of fluorescent control [4] -0.0329% [at 18.6 µM] | fluorescence, % of Rose Bengal [5] -0.0316% [at 18.6 µM] | fluorescence, % of fluorescent control [6] -0.0311% [at 18.6 µM] | fluorescence, % of fluorescein control [7] -0.0449% [at 18.6 µM] | fluorescence, % of fluorescent control [8] 0.0185% [at 18.6 µM] | Potency [9] | Potency [10]

O=C1c2cccc(O)c2C(=O)c2c(O)cc(CO)cc21
inactive: outcome [1] | Potency [2] | outcome [3] | outcome [4] | outcome [5] | Potency [6] | outcome [7] | Potency [8] | Potency [9]

COC(=O)C(C)=O
inactive: outcome [1] | Potency [2] | outcome [3] | outcome [4] | outcome [5] | Potency [6] | outcome [7] | Potency [8] | Potency [9]

CCCCCC/C=C/C=O
inactive: outcome [1] | Potency [2] | outcome [3] | outcome [4] | outcome [5] | Potency [6] | outcome [7] | Potency [8] | Potency [9]

Cc1cc(NC(=O)C(=O)O)cc(C)c1Oc1ccc(O)c2c1CCC2
inactive: outcome [1] | Potency [2] | outcome [3] | outcome [4] | outcome [5] | Potency [6] | outcome [7] | Potency [8] | Potency [9]

CCOc1ccc(NC(=O)CC(C)=O)cc1
inactive: outcome [1] | Potency [2] | outcome [3] | outcome [4] | outcome [5] | Potency [6] | outcome [7] | Potency [8] | Potency [9] | Potency [10]

CC(C)=CCCC(C)CC=O (centres undefined)
inactive: outcome [1] | Potency [2] | outcome [3] | outcome [4] | outcome [5] | Potency [6] | outcome [7] | Potency [8] | Potency [9] | Potency [10]

O=C(O)/C=C/c1cnc[nH]1
inactive: outcome [1] | Potency [2] | outcome [3] | outcome [4] | outcome [5] | Potency [6] | outcome [7] | Potency [8] | Potency [9] | Potency [10]

CN(C)CCCNCCCN
inactive: outcome [1] | Potency [2] | outcome [3] | outcome [4] | outcome [5] | Potency [6] | outcome [7] | Potency [8] | Potency [9] | Potency [10]

O=c1[nH]cnc2ccccc12
inactive: outcome [1] | Potency [2] | outcome [3] | outcome [4] | outcome [5] | Potency [6] | outcome [7] | Potency [8] | Potency [9] | Potency [10]
